The campaign covered roughly 270,000 compounds. About 5,800 (2.1%) were called active. Roughly 16% stayed inconclusive and do not appear here. Only a selection was taken, and actives are over-represented in it overall. Unmarked numbers belong to inactive results. Calls follow the shape of the dose curve; as a rule, active = well fitted inhibition curve with a large enough effect; inconclusive = small, poorly fitted or top-dose-only effect; inactive = flat fitted curve, though single readings scatter.
Molecular target: Microtubule-associated protein tau (Homo sapiens) (UniProt P10636)
Sequence (P10636 561-689 P618L limits assumed): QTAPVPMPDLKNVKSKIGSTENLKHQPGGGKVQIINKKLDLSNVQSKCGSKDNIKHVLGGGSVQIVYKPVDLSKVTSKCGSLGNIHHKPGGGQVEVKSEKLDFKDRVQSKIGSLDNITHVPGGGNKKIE
Assay: qHTS for Inhibitors of Tau Fibril Formation, Thioflavin T Binding; also: nearly all actives have a fitted effect of over 55% in size
Details: recombinant tau K18 P301L, heparin-induced fibrillization, ThT fluorescence; series mostly up to 57.4 µM; activity, negative = inhibition: at the top concentration
Outline: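 Fibril formation assay: tau K18 P301L at 15 uM with trace Alexa 594 label, heparin inducer 20 uM, pH 7 sodium acetate buffer, 37 C for 6 hr; endpoint ThT signal.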
% is scaled to controls: 0 for no effect and ±100 for the full control effect; potency is read from the fitted curve at half-maximal effect.

| Structure (SMILES) | Potency | activity, negative = inhibition |
| --- | --- | --- |
| CC(C)CCN(C(=O)Nc1ccc(Cl)c(Cl)c1)C(C)c1cccs1 (stereo not given) | – | -0.0803% |
| O=C(Nc1ccc2nccnc2c1)c1ccco1 | – | -6.24% |
| COC(=O)c1ccc(NC(=O)c2cc(Cl)ccc2OC)cc1 | – | -2.76% |
| Cc1ccc(N2C(=O)S/C(=C/c3cn(C)c4ccccc34)C2=O)cc1 | – | -15.5% |
| Oc1ccc(-c2csc(Nc3cccnc3)n2)cc1 | 15.8 µM (active) | – |
| Cc1ccc(Cn2cc(CCC(=O)NCc3ccc(OC(C)C)cc3)c3ccccc32)cc1 | – | -3.01% |
| O=C(C1CCC(Cn2c(=O)c3sccc3n(Cc3ccccc3F)c2=O)CC1)N1CCCCC1 (stereo not given) | – | -8.56% |
| CN(Cc1ccccc1)S(=O)(=O)c1ccc(F)c(C(=O)Nc2cccc(Cl)c2Cl)c1 | – | 5.99% |
| CC1=C/C(=N\OS(=O)(=O)c2ccccc2)C=CC1=O | 3.16 µM (active) | – |
| Cc1nc2ccccc2nc(=O)c1NNc1ccc([N+](=O)[O-])cc1 | 11.2 µM (active) | – |
| CC(=O)c1cc(-c2ccccc2)[nH]c1N1CCCC1 | 14.1 µM (active) | – |
| CC1CN(C(=O)N2CCC(C(=O)NCc3ccco3)CC2)c2cc(Cl)ccc2O1 (stereo not given) | 31.6 µM (active) | – |
| CCN(CC)C(=O)C(=O)Nc1cccc(Br)c1 | – | -2.21% |
| COC(=O)CCCC1=CC2=CC(=O)C(C)(OC(=O)c3cccs3)C(=O)C2=CN1CC(C)C (stereo not given) | – | -12.7% [at 11.5 µM] |
| CCC(C)Cn1c(O)cc2nn(-c3nc4ccccc4s3)c(=O)c-2c1C (stereo not given) | 31.6 µM (active) | – |
| CCOc1ccc(C(c2c(C)[nH][nH]c2=O)c2c(C)[nH][nH]c2=O)cc1OCC | – | -16.1% |
| Cc1oc2ncn(CC(C)C)c(=O)c2c1C(=O)N1CCN(c2ccccc2F)CC1 | – | 1.01% |
| Cc1ccc(-n2c(C)cc(/C=N\NC(=O)CC(=O)NC(C)C)c2C)cc1 | – | -14.8% |
| C/C(=N/Nc1nc(-c2ccccc2)c(CC(=O)O)s1)c1ccccc1 | 12.6 µM (active) | – |
| O=C(NC1CC(=O)N(c2ccc(Cl)cc2)C1)C1CCCC1 (stereo not given) | – | -3.22% |
| CC(C)Cn1c(=O)c2ccccc2n2c(-c3cccc(Cl)c3)nnc12 | – | -17.1% |
| CN(CC(=O)Nc1ccc(N2CCOCC2)cc1)CC(=O)Nc1ccccc1[N+](=O)[O-] | – | -7.06% |

| Structure (SMILES) | Potency | activity, negative = inhibition |
| --- | --- | --- |
| Oc1ccc(N=Nc2nccs2)c(O)c1 | 3.55 µM (active) | – |
| COc1ccc(S(=O)(=O)N2CCOCC2)cc1C(=O)Nc1nc2ccccc2s1 | – | -1.15% |
| COc1ccccc1CNC(=O)c1ccc(-n2c(C)cc3c2CCCC3)cc1 | – | -16.2% |
| Cc1cc(OC(C)C(=O)Nc2sc3c(c2C(N)=O)CCCC3)ccc1Cl (stereo not given) | – | -10.9% |
| COc1ccc(OC)c(CCNC(=O)CCCn2c(=O)c3cccn3c3cccnc32)c1 | – | -5.63% |
| CCn1cc(C(=O)N2CCN(c3cc(C)ccc3C)CC2)c(=O)c2cc(S(=O)(=O)N(C)C3CCCCC3)ccc21 | – | -17% |
| COc1ccc(S(=O)(=O)NCC(c2ccc(N(C)C)cc2)N2CCCC2)cc1 (stereo not given) | – | 6.51% |
| O=C(CCl)NNc1cccc(Cl)n1 | 14.1 µM (active) | – |
| Cc1c(-c2nc(-c3ccc4c(c3)OCO4)no2)nnn1-c1ccc(Br)cc1F | – | -17.8% |
| COc1cccc(CNS(=O)(=O)c2cc3c(cc2C)n(C)c(=O)c(=O)n3C)c1 | – | -7.39% |
| Cc1nonc1C(=O)N/N=C/c1ccc(O)cc1 | – | -13.5% |
| NS(=O)(=O)c1ccc(NC(=S)NC(=O)c2cccc(Br)c2)cc1 | – | -1.11% |
| Cc1ccc(C)c(NC(CC(=O)c2ccccc2)C(=O)OCC(=O)c2cccs2)c1 (stereo not given) | – | -13.7% |
| Cc1cc(N2CCN(c3ccccc3)CC2)nc(N2CCOCC2)n1 | – | -15.2% |
| O=C(CSc1nnc(-c2ccccc2F)o1)Nc1cccc(C(F)(F)F)c1 | – | -3.91% |
| Cc1nc2c(-c3ccccc3)c(C)nn2c(C)c1CCC(=O)NCCc1ccccc1 | – | -8.23% |
| CCOc1ccc(NC(=O)CCC(=O)N2CC(C)Oc3ccc(C)cc32)cc1 (stereo not given) | – | -0.975% |
| COc1ccc(Cn2c(C(=O)O)c(CNCc3cccc(OC)c3)c3ccc(C)cc32)cc1 | – | 4.58% |
| O=C(CSCc1cnn(-c2ccccc2)c1-n1cccc1)NCc1ccc(Cl)cc1 | – | -1.21% |
| CC(=O)c1cc2c(cc1N)OCO2 | – | -6.51% |
| Cc1cc(C)cc(NC(=O)CCCc2nc(-c3ccccc3Cl)no2)c1 | – | 12.5% |
| O=C(NCc1ccccn1)c1cc(-c2ccccc2Cl)on1 | – | -10.1% |

| Structure (SMILES) | Potency | activity, negative = inhibition |
| --- | --- | --- |
| CN(Cc1ccco1)S(=O)(=O)c1nnc(NC(=O)c2ccccc2)s1 | – | -2.1% |
| CN=c1scc(-c2cc(OC)ccc2OC)n1/N=C/c1c(C)[nH]c2ccccc12 | 14.1 µM (active) | – |
| CCC(Sc1nc2n[nH]c(C)c2c(=N)n1-c1ccccc1Cl)C(=O)N(CC)CC (stereo not given) | – | -9.58% |
| C#CCN1C(=O)C(O)(CC(=O)c2cc(OC)ccc2OC)c2ccccc21 (stereo not given) | – | 0.707% |
| CSc1nc(-c2ccc(F)cc2)nc2c1Cc1c(CO)cnc(C)c1O2 | – | 4.71% |
| COc1cc2nc(SCc3ccc(F)cc3)n3nc(CCn4c(C)nc5ccccc54)nc3c2cc1OC | – | -12.9% |
| CC(C)(C)OC(=O)N1CCC(c2c(C(=O)N3CCc4ccccc4C3)cnn2-c2ccc(F)cc2)CC1 | – | -16% |
| Cc1ccc(N2NC(=O)/C(=C/C=C/c3ccco3)C2=O)cc1C | 10 µM (active) | – |
| O=C1c2ccccc2C2=Nc3ccccc3SC(c3ccccc3F)C12 (stereo not given) | 7.94 µM (active) | – |
| CCOC(=O)c1ccc(CN(Cc2ccccc2)S(=O)(=O)c2ccc(Cl)cc2)cc1 | – | 2.81% |
| O=C(Nc1ccc2nc(SCCOc3ccccc3Cl)sc2c1)c1ccco1 | – | 5.98% |
| CCN(CCCNC(=O)c1c(C)oc2ncn(CC(C)C)c(=O)c12)Cc1ccccc1 | – | 8% |
| Cc1ccc(NC(=S)NCCN2CCOCC2)cc1 | – | -4.08% |
| OCC(CO)(CO)NCc1ccc(-c2ccccc2)cc1 | – | -2.17% |
| CCOc1ccc(N=C2SC(C(=O)O)CC(=O)N2C)cc1 (stereo not given) | – | 8.58% |
| O=C(Nc1ccccc1)/C(=C/c1ccc([N+](=O)[O-])cc1)NC(=O)c1ccccc1 | – | -6.58% |
| Cc1cccc(NC(=O)N2CCC(CN3CCc4ccccc4C3)CC2)c1C | – | 2.46% |
| COc1cc(/C=N\Nc2ccc([N+](=O)[O-])cn2)ccc1OCC(=O)O | 12.6 µM (active) | – |
| Cc1ccc(N(CC(=O)NCc2ccc(Cl)cc2)S(=O)(=O)N(C)C)cc1 | – | 2.93% |
| CCc1ccc(S(=O)(=O)c2nnn3c2nc(N2CCN(CC)CC2)c2sccc23)cc1 | – | -2.76% |
| CCc1ccc(NC(=O)c2cc3c(=O)n(Cc4cccnc4)ccc3nc2C)cc1 | – | -3.34% |
